We go through one compound from ChEMBL document CHEMBL1961873, “Compounds: GSK PKIS; Assays: Nanosyn kinase panel” (2012).

Experiment [1] deals with T1, Inhibitor of nuclear factor kappa-B kinase subunit epsilon (Homo sapiens) (UniProt Q14164).
T1 sequence (whole entry): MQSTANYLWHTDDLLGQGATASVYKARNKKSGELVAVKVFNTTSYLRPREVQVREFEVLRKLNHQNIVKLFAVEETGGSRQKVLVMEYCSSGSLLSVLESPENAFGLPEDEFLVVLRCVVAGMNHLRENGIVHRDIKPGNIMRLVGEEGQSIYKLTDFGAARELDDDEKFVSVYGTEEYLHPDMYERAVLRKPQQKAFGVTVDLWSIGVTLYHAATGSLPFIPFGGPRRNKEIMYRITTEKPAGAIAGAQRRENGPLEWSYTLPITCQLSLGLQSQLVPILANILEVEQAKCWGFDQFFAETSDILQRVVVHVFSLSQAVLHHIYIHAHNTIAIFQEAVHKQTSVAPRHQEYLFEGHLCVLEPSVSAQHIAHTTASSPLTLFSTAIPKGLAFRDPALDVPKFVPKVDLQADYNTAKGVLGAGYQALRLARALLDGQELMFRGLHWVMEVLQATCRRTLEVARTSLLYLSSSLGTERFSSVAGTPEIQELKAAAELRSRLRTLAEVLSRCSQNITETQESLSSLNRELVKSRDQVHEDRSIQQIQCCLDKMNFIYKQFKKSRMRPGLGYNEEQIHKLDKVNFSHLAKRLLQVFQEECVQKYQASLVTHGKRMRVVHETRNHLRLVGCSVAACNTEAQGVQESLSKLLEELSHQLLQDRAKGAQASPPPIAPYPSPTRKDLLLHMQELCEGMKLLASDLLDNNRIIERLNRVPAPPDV
Particulars: at 1 µM.

Experiment [2] has as its target T2, Serine/threonine-protein kinase Nek1 (Homo sapiens) (UniProt Q96PY6).
T2 sequence (whole entry): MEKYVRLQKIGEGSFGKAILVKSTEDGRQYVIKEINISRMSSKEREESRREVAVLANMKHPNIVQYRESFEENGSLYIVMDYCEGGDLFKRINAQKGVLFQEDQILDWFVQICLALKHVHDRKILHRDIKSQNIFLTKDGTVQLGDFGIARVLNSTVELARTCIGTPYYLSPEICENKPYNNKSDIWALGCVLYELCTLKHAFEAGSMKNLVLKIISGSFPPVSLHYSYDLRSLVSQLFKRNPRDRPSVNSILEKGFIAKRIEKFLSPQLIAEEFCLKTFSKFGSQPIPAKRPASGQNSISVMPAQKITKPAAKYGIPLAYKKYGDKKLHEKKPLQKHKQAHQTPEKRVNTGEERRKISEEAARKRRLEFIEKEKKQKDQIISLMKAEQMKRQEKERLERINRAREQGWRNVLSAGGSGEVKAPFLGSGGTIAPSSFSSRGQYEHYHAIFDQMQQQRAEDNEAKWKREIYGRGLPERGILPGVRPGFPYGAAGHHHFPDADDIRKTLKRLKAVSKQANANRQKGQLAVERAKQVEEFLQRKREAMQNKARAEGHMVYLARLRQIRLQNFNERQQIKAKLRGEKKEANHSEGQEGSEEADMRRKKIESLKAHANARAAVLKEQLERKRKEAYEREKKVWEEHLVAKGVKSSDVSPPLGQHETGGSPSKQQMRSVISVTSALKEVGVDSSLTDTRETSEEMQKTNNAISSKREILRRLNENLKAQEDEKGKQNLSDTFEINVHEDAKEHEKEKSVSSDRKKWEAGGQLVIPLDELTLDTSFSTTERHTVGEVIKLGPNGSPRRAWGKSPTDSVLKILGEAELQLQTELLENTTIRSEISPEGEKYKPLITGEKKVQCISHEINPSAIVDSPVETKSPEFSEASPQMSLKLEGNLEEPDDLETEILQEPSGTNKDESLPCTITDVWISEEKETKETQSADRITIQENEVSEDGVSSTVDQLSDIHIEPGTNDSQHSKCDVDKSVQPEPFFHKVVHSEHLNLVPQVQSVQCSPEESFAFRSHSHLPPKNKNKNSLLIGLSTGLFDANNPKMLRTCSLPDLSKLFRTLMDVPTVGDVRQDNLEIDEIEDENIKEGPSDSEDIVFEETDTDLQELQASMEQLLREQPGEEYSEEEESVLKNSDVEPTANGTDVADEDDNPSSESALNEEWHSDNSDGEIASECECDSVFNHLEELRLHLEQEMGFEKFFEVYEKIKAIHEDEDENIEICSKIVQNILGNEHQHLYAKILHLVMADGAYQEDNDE
Particulars: at 0.1 µM.

For experiment [3], the target named is T2, Serine/threonine-protein kinase Nek1 (Homo sapiens). Particulars: at 1 µM.
Experiment [4] concerns the target T3, Serine/threonine-protein kinase Nek2 (Homo sapiens) (UniProt P51955).
T3 sequence (whole entry): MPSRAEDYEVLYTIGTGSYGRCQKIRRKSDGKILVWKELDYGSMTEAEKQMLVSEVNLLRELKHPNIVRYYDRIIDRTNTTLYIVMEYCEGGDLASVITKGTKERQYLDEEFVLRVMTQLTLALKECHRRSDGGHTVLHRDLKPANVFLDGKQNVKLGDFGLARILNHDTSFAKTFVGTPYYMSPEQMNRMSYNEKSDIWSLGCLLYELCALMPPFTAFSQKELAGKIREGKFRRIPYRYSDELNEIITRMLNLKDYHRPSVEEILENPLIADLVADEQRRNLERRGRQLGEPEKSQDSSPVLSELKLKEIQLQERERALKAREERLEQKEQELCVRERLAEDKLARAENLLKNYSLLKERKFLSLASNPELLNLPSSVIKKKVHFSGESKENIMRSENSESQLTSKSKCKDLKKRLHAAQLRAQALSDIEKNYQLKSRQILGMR
The following applies: at 0.1 µM.

In experiment [5] the target is T3, Serine/threonine-protein kinase Nek2 (Homo sapiens). The following applies: at 1 µM.
For experiment [6], the target named is Serine/threonine-protein kinase Nek6 (Homo sapiens) (UniProt Q9HC98). Particulars: at 0.1 µM.
Experiment [7] has the same target. The following applies: at 1 µM.
The target in experiment [8] is Serine/threonine-protein kinase Nek7 (Homo sapiens) (UniProt Q8TDX7). Particulars: at 0.1 µM.
Experiment [9] shares this target. The following applies: at 1 µM.
Experiment [10] addresses T4, Serine/threonine-protein kinase Nek9 (Homo sapiens) (UniProt Q8TD19).
T4 sequence (whole entry): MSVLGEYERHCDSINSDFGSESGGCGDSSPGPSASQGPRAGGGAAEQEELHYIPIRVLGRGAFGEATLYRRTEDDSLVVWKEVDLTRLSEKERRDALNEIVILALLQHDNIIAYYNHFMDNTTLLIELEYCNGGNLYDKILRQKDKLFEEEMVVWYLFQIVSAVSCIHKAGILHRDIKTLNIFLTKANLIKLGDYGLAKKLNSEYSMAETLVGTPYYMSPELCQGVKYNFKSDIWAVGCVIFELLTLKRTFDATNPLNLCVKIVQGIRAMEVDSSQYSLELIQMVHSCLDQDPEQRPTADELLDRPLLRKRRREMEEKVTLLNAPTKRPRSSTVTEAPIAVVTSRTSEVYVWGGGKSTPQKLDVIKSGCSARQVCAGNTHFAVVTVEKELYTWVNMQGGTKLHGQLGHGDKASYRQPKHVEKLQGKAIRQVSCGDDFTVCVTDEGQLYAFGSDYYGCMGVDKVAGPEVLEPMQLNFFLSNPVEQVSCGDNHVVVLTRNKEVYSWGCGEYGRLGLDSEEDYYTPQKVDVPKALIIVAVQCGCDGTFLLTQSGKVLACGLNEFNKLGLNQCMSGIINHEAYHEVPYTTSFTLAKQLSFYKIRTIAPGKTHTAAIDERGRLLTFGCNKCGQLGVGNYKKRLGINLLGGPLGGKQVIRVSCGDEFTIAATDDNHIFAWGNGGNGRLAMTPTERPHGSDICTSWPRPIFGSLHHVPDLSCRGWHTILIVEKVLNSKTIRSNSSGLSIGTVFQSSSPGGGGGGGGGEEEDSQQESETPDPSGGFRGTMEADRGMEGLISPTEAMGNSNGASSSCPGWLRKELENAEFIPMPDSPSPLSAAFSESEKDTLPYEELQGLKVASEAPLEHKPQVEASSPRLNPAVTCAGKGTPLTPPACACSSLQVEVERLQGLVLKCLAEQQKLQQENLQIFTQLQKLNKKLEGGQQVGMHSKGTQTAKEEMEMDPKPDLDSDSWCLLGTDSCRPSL
The following applies: at 0.1 µM.

Experiment [11] deals with T4, Serine/threonine-protein kinase Nek9 (Homo sapiens). The following applies: at 1 µM.
Experiment [12] deals with Serine/threonine-protein kinase PLK1 (Homo sapiens) (UniProt P53350). The following applies: at 0.1 µM.
For experiment [13] the target is unchanged. The following applies: at 1 µM.
Experiment [14] concerns the target T5, Dual specificity protein kinase TTK (Homo sapiens) (UniProt P33981).
T5 sequence (whole entry): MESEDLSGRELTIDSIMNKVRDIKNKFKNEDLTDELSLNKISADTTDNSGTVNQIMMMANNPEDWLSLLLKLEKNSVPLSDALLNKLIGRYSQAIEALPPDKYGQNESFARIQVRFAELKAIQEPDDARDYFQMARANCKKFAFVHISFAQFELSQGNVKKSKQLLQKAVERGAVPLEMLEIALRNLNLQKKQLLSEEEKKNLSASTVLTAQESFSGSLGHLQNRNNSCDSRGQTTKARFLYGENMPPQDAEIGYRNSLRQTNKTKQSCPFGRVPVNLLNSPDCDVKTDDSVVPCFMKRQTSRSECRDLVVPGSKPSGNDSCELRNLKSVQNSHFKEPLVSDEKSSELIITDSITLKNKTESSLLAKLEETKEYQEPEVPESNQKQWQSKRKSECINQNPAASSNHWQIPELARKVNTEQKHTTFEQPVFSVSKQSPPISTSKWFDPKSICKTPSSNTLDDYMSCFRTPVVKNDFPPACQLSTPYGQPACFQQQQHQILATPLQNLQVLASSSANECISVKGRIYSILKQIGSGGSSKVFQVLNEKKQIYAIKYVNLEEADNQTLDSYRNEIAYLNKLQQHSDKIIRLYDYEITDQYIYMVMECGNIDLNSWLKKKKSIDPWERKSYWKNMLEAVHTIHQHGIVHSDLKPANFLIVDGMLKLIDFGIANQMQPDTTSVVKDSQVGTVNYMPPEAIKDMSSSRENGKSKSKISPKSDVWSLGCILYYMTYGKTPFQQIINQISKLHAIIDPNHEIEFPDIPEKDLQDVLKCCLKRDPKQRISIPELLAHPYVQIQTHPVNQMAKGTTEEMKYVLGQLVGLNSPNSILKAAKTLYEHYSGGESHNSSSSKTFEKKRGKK
The following applies: at 0.1 µM.

In experiment [15] the test system is T6, Receptor-type tyrosine-protein kinase FLT3 (Homo sapiens), P36888 [D835Y].
T6 sequence (whole entry): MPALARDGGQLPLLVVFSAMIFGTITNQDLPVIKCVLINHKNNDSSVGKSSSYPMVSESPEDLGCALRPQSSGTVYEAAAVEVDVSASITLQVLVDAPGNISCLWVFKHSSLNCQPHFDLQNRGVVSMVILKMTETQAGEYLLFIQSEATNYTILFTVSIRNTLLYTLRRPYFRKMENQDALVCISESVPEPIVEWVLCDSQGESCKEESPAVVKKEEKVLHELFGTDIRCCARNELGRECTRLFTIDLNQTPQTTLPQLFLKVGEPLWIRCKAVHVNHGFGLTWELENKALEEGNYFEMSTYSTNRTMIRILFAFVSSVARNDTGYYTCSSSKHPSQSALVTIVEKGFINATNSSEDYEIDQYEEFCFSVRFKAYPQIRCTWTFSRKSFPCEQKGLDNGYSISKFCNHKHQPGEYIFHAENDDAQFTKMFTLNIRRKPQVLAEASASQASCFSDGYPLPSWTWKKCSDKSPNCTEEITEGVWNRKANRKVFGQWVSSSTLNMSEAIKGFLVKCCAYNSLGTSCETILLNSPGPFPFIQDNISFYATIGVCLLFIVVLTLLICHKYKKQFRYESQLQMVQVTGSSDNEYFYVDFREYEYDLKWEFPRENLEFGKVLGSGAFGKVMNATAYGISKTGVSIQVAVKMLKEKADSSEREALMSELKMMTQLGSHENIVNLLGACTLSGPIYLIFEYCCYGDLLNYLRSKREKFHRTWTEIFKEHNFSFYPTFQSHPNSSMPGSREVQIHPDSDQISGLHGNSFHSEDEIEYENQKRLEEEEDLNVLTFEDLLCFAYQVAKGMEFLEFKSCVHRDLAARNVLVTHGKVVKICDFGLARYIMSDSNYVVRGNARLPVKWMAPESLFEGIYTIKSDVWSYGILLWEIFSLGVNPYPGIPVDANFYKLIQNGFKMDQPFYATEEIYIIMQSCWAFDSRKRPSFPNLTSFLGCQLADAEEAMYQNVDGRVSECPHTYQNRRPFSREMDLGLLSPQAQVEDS
Particulars: at 1 µM.

The target in experiment [16] is Vascular endothelial growth factor receptor 3 (Homo sapiens) (UniProt P35916). Particulars: at 0.1 µM.
For experiment [17] the target is unchanged. Particulars: at 1 µM.
Experiment [18] has as its target Macrophage colony-stimulating factor 1 receptor (Homo sapiens) (UniProt P07333). Particulars: at 0.1 µM.
Experiment [19] shares this target. The following applies: at 1 µM.
The target in experiment [20] is Tyrosine-protein kinase Fyn (Homo sapiens) (UniProt P06241). Particulars: at 0.1 µM.
Chain of Tyrosine-protein kinase Fyn (Homo sapiens) (P06241 2-537 limits assumed): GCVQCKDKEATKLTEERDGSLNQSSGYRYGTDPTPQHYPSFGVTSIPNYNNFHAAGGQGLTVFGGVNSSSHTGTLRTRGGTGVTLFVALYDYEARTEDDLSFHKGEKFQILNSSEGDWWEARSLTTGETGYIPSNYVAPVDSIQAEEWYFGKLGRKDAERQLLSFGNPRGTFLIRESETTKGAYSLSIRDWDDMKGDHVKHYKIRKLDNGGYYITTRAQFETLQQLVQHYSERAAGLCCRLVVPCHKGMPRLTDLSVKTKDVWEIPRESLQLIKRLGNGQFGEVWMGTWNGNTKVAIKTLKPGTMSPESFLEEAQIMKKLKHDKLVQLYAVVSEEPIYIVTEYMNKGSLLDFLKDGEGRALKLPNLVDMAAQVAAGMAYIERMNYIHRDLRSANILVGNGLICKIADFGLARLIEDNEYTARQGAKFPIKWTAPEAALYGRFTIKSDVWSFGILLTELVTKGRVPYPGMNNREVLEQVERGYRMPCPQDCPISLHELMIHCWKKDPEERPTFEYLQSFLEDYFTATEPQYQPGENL

Chain of Macrophage colony-stimulating factor 1 receptor (Homo sapiens) (P07333 whole entry): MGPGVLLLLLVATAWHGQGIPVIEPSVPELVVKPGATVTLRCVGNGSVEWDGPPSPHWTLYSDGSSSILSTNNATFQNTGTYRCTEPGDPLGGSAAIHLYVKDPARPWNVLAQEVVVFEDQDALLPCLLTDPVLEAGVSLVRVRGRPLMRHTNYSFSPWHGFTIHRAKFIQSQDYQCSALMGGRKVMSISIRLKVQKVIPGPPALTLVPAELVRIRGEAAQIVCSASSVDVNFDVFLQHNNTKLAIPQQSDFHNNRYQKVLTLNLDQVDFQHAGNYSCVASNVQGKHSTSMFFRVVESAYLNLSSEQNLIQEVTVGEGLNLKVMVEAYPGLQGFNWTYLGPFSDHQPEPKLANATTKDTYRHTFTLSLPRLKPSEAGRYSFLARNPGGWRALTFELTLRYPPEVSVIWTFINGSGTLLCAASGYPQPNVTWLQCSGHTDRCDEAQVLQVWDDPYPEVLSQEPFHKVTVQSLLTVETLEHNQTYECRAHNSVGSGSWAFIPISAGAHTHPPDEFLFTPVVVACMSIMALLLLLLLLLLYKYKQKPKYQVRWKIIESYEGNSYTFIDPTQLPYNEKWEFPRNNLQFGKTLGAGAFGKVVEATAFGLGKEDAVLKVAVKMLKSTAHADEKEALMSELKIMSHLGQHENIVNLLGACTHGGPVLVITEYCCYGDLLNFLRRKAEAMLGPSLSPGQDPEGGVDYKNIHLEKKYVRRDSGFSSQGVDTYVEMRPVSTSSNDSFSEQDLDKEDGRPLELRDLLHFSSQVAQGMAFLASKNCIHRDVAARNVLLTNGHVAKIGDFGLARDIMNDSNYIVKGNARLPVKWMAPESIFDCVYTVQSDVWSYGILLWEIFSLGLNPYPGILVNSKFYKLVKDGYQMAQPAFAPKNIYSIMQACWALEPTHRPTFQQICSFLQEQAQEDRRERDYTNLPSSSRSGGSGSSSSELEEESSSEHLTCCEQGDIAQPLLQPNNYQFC
Chain of Vascular endothelial growth factor receptor 3 (Homo sapiens) (P35916 whole entry): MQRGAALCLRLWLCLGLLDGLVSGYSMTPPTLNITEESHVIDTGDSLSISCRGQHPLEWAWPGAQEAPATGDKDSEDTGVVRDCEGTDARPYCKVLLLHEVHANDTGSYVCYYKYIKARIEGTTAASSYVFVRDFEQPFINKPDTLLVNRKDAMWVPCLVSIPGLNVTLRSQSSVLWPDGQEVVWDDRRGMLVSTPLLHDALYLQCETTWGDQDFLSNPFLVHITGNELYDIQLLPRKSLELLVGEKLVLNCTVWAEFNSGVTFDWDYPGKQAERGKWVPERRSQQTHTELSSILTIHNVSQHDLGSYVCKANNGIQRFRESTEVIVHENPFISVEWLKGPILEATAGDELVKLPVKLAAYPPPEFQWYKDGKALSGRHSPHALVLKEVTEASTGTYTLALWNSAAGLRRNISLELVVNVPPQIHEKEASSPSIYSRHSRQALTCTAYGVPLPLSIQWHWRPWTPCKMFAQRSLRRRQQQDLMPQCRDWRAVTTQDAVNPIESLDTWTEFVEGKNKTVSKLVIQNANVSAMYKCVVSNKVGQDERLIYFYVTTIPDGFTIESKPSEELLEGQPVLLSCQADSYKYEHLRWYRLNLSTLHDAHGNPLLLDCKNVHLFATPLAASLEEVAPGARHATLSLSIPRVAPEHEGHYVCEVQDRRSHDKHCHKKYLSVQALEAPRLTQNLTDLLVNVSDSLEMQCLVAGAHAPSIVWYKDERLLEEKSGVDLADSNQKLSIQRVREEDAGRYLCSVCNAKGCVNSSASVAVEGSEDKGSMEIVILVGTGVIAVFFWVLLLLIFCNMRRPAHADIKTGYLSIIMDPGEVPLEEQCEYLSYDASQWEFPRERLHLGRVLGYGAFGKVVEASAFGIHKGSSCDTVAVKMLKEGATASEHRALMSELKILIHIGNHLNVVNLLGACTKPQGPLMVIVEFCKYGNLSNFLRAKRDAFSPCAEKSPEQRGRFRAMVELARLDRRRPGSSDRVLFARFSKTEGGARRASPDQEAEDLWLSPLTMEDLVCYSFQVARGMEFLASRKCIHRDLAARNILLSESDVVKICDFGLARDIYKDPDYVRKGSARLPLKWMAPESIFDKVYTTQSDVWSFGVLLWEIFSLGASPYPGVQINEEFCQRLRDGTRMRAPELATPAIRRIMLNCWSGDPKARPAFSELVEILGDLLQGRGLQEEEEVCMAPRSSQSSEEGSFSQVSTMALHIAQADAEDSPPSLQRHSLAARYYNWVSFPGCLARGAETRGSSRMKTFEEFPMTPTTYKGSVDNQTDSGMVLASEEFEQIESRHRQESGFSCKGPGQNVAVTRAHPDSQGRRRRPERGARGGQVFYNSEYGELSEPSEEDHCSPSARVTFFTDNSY
Chain of Serine/threonine-protein kinase Nek6 (Homo sapiens) (Q9HC98 whole entry): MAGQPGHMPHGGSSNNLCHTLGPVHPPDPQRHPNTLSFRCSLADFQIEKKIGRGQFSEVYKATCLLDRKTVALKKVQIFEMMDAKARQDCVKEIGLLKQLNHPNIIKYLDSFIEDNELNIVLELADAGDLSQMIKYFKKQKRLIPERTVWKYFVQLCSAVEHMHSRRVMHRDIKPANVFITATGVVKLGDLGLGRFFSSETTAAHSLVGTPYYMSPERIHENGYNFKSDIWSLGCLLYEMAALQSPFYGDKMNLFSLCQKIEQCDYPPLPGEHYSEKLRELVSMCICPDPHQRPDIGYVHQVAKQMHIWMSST
Chain of Serine/threonine-protein kinase Nek7 (Homo sapiens) (Q8TDX7 whole entry, looked up): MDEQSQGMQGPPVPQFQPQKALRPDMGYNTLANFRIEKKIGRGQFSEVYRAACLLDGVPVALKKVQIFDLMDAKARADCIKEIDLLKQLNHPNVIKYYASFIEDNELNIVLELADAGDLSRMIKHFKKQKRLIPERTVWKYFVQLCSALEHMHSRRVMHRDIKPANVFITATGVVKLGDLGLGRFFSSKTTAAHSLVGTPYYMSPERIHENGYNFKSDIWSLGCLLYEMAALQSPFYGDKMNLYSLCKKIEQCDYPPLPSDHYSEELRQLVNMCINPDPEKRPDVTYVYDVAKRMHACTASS
Chain of Serine/threonine-protein kinase PLK1 (Homo sapiens) (P53350 whole entry): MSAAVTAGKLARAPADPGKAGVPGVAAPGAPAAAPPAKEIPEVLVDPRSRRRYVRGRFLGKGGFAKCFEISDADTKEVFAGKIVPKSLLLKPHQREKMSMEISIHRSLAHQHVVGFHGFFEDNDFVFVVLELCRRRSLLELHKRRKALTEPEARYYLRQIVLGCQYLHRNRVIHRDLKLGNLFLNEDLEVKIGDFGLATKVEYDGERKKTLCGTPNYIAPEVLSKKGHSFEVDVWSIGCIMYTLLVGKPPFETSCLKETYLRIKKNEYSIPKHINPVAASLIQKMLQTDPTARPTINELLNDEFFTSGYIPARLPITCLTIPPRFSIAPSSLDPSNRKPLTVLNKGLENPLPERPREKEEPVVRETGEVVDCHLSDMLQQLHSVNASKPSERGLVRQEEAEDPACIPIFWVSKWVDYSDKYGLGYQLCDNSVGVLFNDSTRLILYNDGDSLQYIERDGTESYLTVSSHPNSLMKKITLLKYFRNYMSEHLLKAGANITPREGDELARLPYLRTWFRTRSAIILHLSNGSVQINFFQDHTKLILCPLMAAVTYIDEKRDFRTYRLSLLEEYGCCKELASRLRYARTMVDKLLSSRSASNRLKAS

In the case of `Cc1ccc(C(=O)NC2CC2)cc1-c1ccc2[nH]ncc2c1`, the inhibition (commonly the relative decrease from the control value, in per cent) in experiment [1] is -3.47%; in experiment [2], -0.31%; in experiment [3], 1.87%; in experiment [4], -2.19%; in [5], 0.98%; in experiment [6] it was -3.09%. Moreover, the inhibition in experiment [7] was -3.72%; in [8] it was -7.62%; in experiment [9], -4.5%; in experiment [10], 0.32%; in [11], -2.78%; in experiment [12], -2.55%. In addition, the inhibition was -0.76% in experiment [13]; -7.32% in experiment [14]; 3.33% in experiment [15]; -0.16% in experiment [16]; 1.13% in [17]; -5.43% in experiment [18]. Moreover, the inhibition is 4.56% in [19] and -0.87% in [20].
